Measurements from PubChem BioAssay (NCI).
About 79,000 compounds went through this panel and 15% of them were active in at least one assay; those are over-represented in the sample as a whole. No stated cut-off is given here; in the data, active means growth inhibition above about 70%; inactive means the rest.

How the values were obtained:
[1] = NCI Yeast Anticancer Drug Screen. Data for the rad50 strain (AID 155);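 further: 0% = growth of vehicle-only cultures of the same strain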; conditions: S. cerevisiae rad50 strain growth inhibition; at 50.0 µM; stronger effect = higher value
Summary of the method: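 Readout: growth inhibition relative to vehicle-treated cultures. Compound exposure was carried out in a genetically defined yeast strain deficient in DNA damage repair.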

[2] = NCI Yeast Anticancer Drug Screen. Data for the mec2-1 strain (AID 157); conditions: S. cerevisiae mec2-1 strain, at 50.0 µM, stronger effect = higher value
Summary of the method: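 Cells of the genetically defined mec2-1 yeast strain are incubated with test compound. Inhibition of growth is calculated against vehicle-treated controls.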

[3] = NCI Yeast Anticancer Drug Screen. Data for the sgs1 mgt1 strain (AID 161);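 further: 0% = growth of cultures given vehicle only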; conditions: S. cerevisiae sgs1 mgt1 strain, at 50.0 µM, stronger effect = higher value
Summary of the method: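 Mutant yeast exposed to compound; growth scored against vehicle-only wells.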

[4] = NCI Yeast Anticancer Drug Screen. Data for the cln2 rad14 strain (AID 165);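 further: 0% = growth equal to vehicle treated cultures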; conditions: S. cerevisiae cln2 rad14 strain, at 50.0 µM, stronger effect = higher value
Summary of the method: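 The screen exposed genetically defined yeast (cln2 rad14) to test compounds and scored growth inhibition relative to vehicle-treated controls.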

[5] = NCI Yeast Anticancer Drug Screen. Data for the bub3 strain (AID 167); conditions: S. cerevisiae bub3 mutant strain, at 50.0 µM, stronger effect = higher value
Summary of the method: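 Readout: yeast growth inhibition, expressed relative to vehicle-only wells. The test organism is a mutant strain from a panel with lesions in DNA repair or checkpoint genes.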

[6] = NCI Yeast Anticancer Drug Screen. Data for the mlh1 rad18 strain (AID 175); conditions: S. cerevisiae mlh1 rad18 strain growth inhibition; at 50.0 µM; stronger effect = higher value
Summary of the method: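 Compound-treated yeast growth, normalised to vehicle controls. Strain bears defined DNA repair mutations.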

Measured: growth inhibition

C1=COC(C2NCCCN2)CC1 (centres undefined)
inactive: [1] -5.9% | [2] 8.25% | [3] -2.6% | [4] -68.8% | [5] -26.5% | [6] -3.7%

O=S(=O)(c1ccc(Nc2nnc(-c3ccccc3)s2)cc1)N1CCCCC1
inactive: [1] -4% | [2] 12.8% | [3] 42.3% | [4] -23.1% | [5] 40.9% | [6] 5.65%

Cc1ccccc1N=Nc1c(-c2ccccc2)nn(C(=O)CC(=O)Nc2cccc(Cl)c2)c1-c1ccccc1
inactive: [1] 60.9% | [2] 21.6% | [3] 55.5% | [4] 34.3% | [5] 68% | [6] 41.5%

CCOC(=O)C(C)(C)OC(C)=O
inactive: [1] 39.2% | [2] 21.4% | [3] 19.6% | [4] 13.8% | [5] 4.2% | [6] 2.15%

CN1CNC(=O)c2n[nH]nc21
inactive: [1] -1.25% | [2] 34.5% | [3] -4.15% | [4] -21% | [5] 13.1% | [6] -2.7%

O=C(/C=C/CC(O)(c1ccccc1)c1ccccc1)Nc1ccccc1Cl
inactive: [1] -15.2% | [2] -25.9% | [3] -4.85% | [4] 2.5% | [5] 10.1% | [6] -10.2%

Cc1c(C#N)c(=N)oc2ccccc12
inactive: [1] 7.9% | [2] 7.35% | [3] 22.8% | [4] 14.5% | [5] 18.1% | [6] -31.5%

CCCCNc1ncnc2c1cnn2-c1ccccc1
inactive: [1] 7% | [2] -1% | [3] 3.2% | [4] -26.9% | [5] -4.75% | [6] 0%

Cc1cc(=O)oc2c1ccc1occc(=O)c12
inactive: [1] -16.6% | [2] 10.4% | [3] -10.3% | [4] 4.95% | [5] 11.9% | [6] -11%

CCCCCOc1ccc(/C=C\C(=O)O)cc1
inactive: [1] 11.3% | [2] 2.55% | [3] -11.2% | [4] -6.75% | [5] -18.4% | [6] -6.35%

C1=[N+](c2ccccc2)CCN1c1ccccc1
inactive: [1] -0.7% | [2] -18.9% | [3] -22.1% | [4] -27.3% | [5] -32.1% | [6] -20.5%

CC1=C(C)Cc2c(-c3ccccc3)oc(-c3ccccc3)c2C1
inactive: [1] -13.3% | [2] -12.4% | [3] 0.7% | [4] 25.8% | [5] -7.95% | [6] -16.4%

CNC(=O)OCc1c(COC(=O)NC)c(-c2ccc(C(C)(C)C)cc2)n(C)c1C
inactive: [1] 3.45% | [2] 12.9% | [3] 5.5% | [4] -2.75% | [5] 15.8% | [6] 22.1%

CC(=O)ON=C(C1CC1)C1CC1
inactive: [1] -6% | [2] 3.5% | [3] -6.4% | [4] 4.3% | [5] -13% | [6] -3.3%

CCCC[n+]1cccc(C(=O)c2ccccc2)c1
inactive: [1] 15.7% | [2] -6.6% | [3] 0.7% | [4] 2.75% | [5] 2.35% | [6] 8.85%

CCC12CCCN(Cc3ccccc3)C1c1c([nH]c3ccccc13)C(C(=O)OC)C2 (centres undefined)
inactive: [1] 11.8% | [2] -2.25% | [3] 17.6% | [4] 13.7% | [5] -0.25% | [6] 2.3%

Cc1cc(O)c(C=NC(=S)c2ccccc2)c(=O)o1
inactive: [1] -14.1% | [2] -32% | [3] 10.2% | [4] 5.3% | [5] 4.55% | [6] -40.4%

CC(C)(O)C1CCC/C1=N/NC(N)=O (centres undefined)
inactive: [1] -7.5% | [2] 5% | [3] 5.2% | [4] 3.55% | [5] -10.3% | [6] -11.3%

CCCCCCCCCCCO/N=C\c1c2c(O)c3c(O)c(C)c4c(c3c1O)C(=O)C(C)(O/C=C\C(OC)C(C)C(OC(C)=O)C(C)C(O)C(C)C(O)C(C)/C=C\C=C(\C)C(=O)N2)O4 (centres undefined)
inactive: [1] -4.75% | [2] -4.75% | [3] -13.7% | [4] -9.75% | [5] -5.1% | [6] 26.2%

Cc1ccc(C(=O)Nc2ccc([N+](=O)[O-])cc2)cc1
inactive: [1] 4.2% | [2] -6.75% | [3] -0.35% | [4] -2.75% | [5] -5.35% | [6] -2.95%

O=C1CCCC/C1=C/c1ccccc1
inactive: [1] 6% | [2] 18.9% | [3] -3.3% | [4] -19.1% | [5] -11.9% | [6] 8.05%

O=C(c1ccccc1)[C@H]1Nc2ccc(Cl)cc2[C@H]2c3ccccc3O[C@H]21
inactive: [1] 33.9% | [2] -6.7% | [3] 12.4% | [4] 18.8% | [5] -1.45% | [6] 2.5%

C=CCOC(=O)NC(CCC(=O)O)C(=O)O (centres undefined)
inactive: [1] 21.1% | [2] -0.35% | [3] 19.3% | [4] 11% | [5] 3.4% | [6] 21%

CCOC1CCC=CO1 (centres undefined)
inactive: [1] -9.65% | [2] 3.7% | [3] 39% | [4] 28.7% | [5] -21.9% | [6] 39.6%

CC/C(CCC(=O)OC)=N/Nc1ccc([N+](=O)[O-])cc1[N+](=O)[O-]
inactive: [1] 4.05% | [2] 7.25% | [3] 6.9% | [4] -22.6% | [5] -5.9% | [6] -10.6%

CC(=O)Nc1cc2c(cc1Cl)[nH]c(=O)c1ccccc12
inactive: [1] 8.1% | [2] -10.9% | [3] -19.8% | [4] -3.25% | [5] 11.4% | [6] 7.5%

Cc1cccc2c(=O)[nH]c(=O)[nH]c12
inactive: [1] -14.2% | [2] -12.2% | [3] -2.15% | [4] -58.8% | [5] -4.4% | [6] -20.1%

N/N=C(\NN)c1ccccc1
inactive: [1] 11.7% | [2] 12.2% | [3] -4.2% | [4] -47.5% | [5] 0.75% | [6] 11.7%

C/C(=N/O)C1CC(C)([N+](=O)[O-])CCC1(C)O (centres undefined)
inactive: [1] -8.15% | [2] -13.6% | [3] -19.2% | [4] -8.5% | [5] 5.45% | [6] 5.65%

CCOC(=O)c1sc2nc(-c3ccccc3)nn2c1CBr
inactive: [1] 17.1% | [2] 3.95% | [3] 11.9% | [4] 24.1% | [5] 18.6% | [6] 49.4%

OC(CCl)CN1CCN(CC(O)CCl)CC1 (centres undefined)
inactive: [1] -3.05% | [2] 12.3% | [3] 2.55% | [4] 13.5% | [5] -9.55% | [6] -24.8%

CCCCC(CC)COC(=O)CSC#N (centres undefined)
inactive: [1] -6.7% | [2] -7.55% | [3] -9.85% | [4] -15.6% | [5] 2.05% | [6] -15.1%

CCCCCCCC(=O)NN(Cn1c(=S)sc2ccccc21)Cn1c(=S)sc2ccccc21
inactive: [1] 32% | [2] 9.25% | [3] 26.7% | [4] 21.7% | [5] -2.7% | [6] 6.65%

Cc1cccc(Nc2c(C(=O)O)cnc3cc4c(cc23)OCO4)c1
inactive: [1] -3.4% | [2] -4.85% | [3] 3.45% | [4] -49.8% | [5] -5.85% | [6] -6.1%

Nc1ccc(S(=O)(=O)n2cccc2)cc1
inactive: [1] -8.9% | [2] 1.2% | [3] -19.9% | [4] -6.4% | [5] -9.25% | [6] -10.5%

O=C1CC2(CCC(O)(c3ccc(Cl)cc3)C(C(=O)c3ccc(Cl)cc3)C2)C(=O)c2ccccc2N1 (centres undefined)
inactive: [1] -15.1% | [2] -3.55% | [3] -16.9% | [4] -23.5% | [5] -19.4% | [6] -48.6%

CC(=O)OC1CC(c2ccccc2)=NO1 (centres undefined)
inactive: [1] -12.8% | [2] -21.5% | [3] -8.6% | [4] -21.9% | [5] -10.8% | [6] -12.4%

CCCCCCCCCCCCCCCc1cc(OC)ccc1S(=O)(=O)O
inactive: [1] 22.6% | [2] 5.8% | [3] 15.9% | [4] 30.9% | [5] 3.1% | [6] 15.6%

CCC/C=C(/C=N/Nc1ccc([N+](=O)[O-])cc1[N+](=O)[O-])CC
inactive: [1] 16.4% | [2] -10.7% | [3] -7.8% | [4] 32.6% | [5] 0.75% | [6] 4.05%
